High-throughput results deposited in PubChem BioAssay by several laboratories.
V-ATPase pHluor – regulators of yeast V-ATPase proton transport; actives 0.37% (n = 350,000); AID 504577; response, % at 10 µM; S. cerevisiae, pHLuorin cytosolic pH fluorescence; in the data active = response mostly above about 7.3%, no sharp cut-off; inactive = mostly below about 5.4%; also: actives read high
NALP1 inh – NALP1 inhibition; S. cerevisiae NALP1/ASC/caspase-1 growth, X-gal OD620, 72 h; inhibition, % at 10 µM; actives 0.61% (n = 280,000); in the data active = inhibition mostly above about 24%, no sharp cut-off; inactive = mostly below about 32%
tim10-1 inh – growth inhibitors of tim10-1 mutant yeast; S. cerevisiae tim10-1 ts strain growth, BacTiter-Glo, 24 h; inhibition, % at 20 µM; actives 2.2% (n = 330,000); AID 463190;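 active = inhibition of at least 40%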;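 also: mutant grown at 25 °C; 0% = DMSO wells with yeast and 100% = wells holding no yeast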
tim23-1 inh – inhibits growth of tim23-1 mutant yeast; S. cerevisiae tim23-1 growth, BacTiter-Glo luminescence, 24 h; inhibition, % at 20 µM; actives 1.3% (n = 330,000);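 active = growth inhibition of the mutant yeast at or above 50%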;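 also: temperature-sensitive mutant grown at 25 °C; plate controls were DMSO-treated mutant yeast for no effect and medium wells lacking yeast for full effect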
NALP3 yeast inh – blocks the NALP3 inflammasome reconstituted in yeast | AID 2825 | Yeast reconstituted NLRP3/ASC/caspase-1, beta-gal luminescence, 24 h | inhibition, % at 10 µM | actives 0.39% (n = 330,000);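 active = inhibition of 50% or more; inactive = inhibition below 50%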;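 also: plate controls were induced DMSO wells for no effect and uninduced yeast grown without galactose for full effect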
TIM10 inh – growth inhibitors of TIM10 yeast strain; S. cerevisiae TIM10 strain growth, BacTiter-Glo luminescence, 24 h; inhibition, % at 10 µM; actives 1.4% (n = 330,000); AID 463195;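 active = inhibition of 40% or more at the single tested concentration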;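 also: wild-type TIM10 isogenic control strain grown at permissive 25 °C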
tim10-1 confirm – confirmation of tim10-1 mutant yeast growth inhibitors | S. cerevisiae tim10-1 ts strain growth, BacTiter-Glo, 24 h | actives 56% (n = 7,400) | inhibition, % at 20 µM | shares compounds with tim10-1 inh | AID 463213;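 active = inhibition of yeast growth at or above a set limit in either of two repeat tests at 20 µM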;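 also: tim10-1 mutant grown at permissive 25 °C to find synthetic lethal compounds; 0% = DMSO yeast wells and 100% = medium wells without yeast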
tim10 confirm – confirmation of TIM10 yeast growth inhibitors; S. cerevisiae tim10 strain growth, BacTiter-Glo luminescence, 24 h; actives 63% (n = 4,600); inhibition, % at 10 µM; shares compounds with TIM10 inh;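 active = inhibition of yeast growth at or above a set limit in either of two replicates at 10 µM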;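 also: this counterscreen used the strain with wild-type TIM10; 0% = yeast with DMSO and 100% = medium wells lacking yeast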
Numbers without * were called inactive; · = no result shown. Sampled rows, rich in hits. Any-hit rate of the full collection: about 4.2%.

SMILES | V-ATPase pHluor | NALP1 inh | tim10-1 inh | tim23-1 inh | NALP3 yeast inh | TIM10 inh | tim10-1 confirm | others
COc1ccc2nc3oc(C(=O)N4CCN(c5cccc(Cl)c5)CC4)cc3cc2c1 | 1.0 | 28.8 | 60.5* | 37.1 | 12.3 | 63.3* | 8.6 | tim10 confirm=10.4
CCOC(=O)C1CCN(C(=O)COC(=O)c2cccc(F)c2)CC1 | 0.0 | 3.2 | 9.4 | 13.5 | 13.4 | -13.8 | ·
O=C(CCNc1ccc(Cc2ccncc2)cc1)c1ccc([N+](=O)[O-])cc1 | 6.4 | 3.1 | 49.3* | 40.2 | 12.5 | 62.0* | 37.2* | tim10 confirm=41.2*
O=C(Nc1cccc(NC(=O)c2ccco2)c1)c1ccccc1 | -0.5 | 10.1 | -53.9 | 4.1 | 9.0 | -9.7 | ·
COc1ccc(N2CCN(C(=O)CCCN3C(=O)c4cccc5cccc(c45)C3=O)CC2)cc1 | -0.8 | -9.2 | 49.1* | 45.7 | 20.3 | 33.8 | 19.2
Cc1onc(-c2ccccc2)c1C(=O)NC(=S)Nc1sc2c(c1C#N)CCCC2 | -2.8 | 17.1 | 41.8* | 40.1 | 35.8 | 54.1* | 27.5 | tim10 confirm=33.0*
CCOc1ccc(Oc2cc(NC(=O)c3ccco3)cc([N+](=O)[O-])c2)cc1 | -3.0 | 0.8 | · | · | · | · | ·
N/C(=N\OC(=O)c1cc(Cl)ccc1Cl)c1cccnc1 | 7.7 | -4.7 | 40.7* | -5.2 | -21.9 | 21.5 | 25.3
CCCCCC(=O)NC(=S)Nc1ccc(Cl)cn1 | 3.1 | 24.5 | 46.5* | 40.1 | 2.8 | 44.0* | 28.4* | tim10 confirm=6.1
CSc1ccc(CN(C)C(=O)C(Cc2ccccc2)NC(=O)c2ccccc2)cc1 (centres undefined) | 2.3 | 23.9 | 14.8 | 25.9 | 5.5 | 11.5 | ·
Cc1nc(Nc2ccccc2)sc1-c1ccccc1 | 1.3 | 37.8 | 53.9* | 49.1 | 17.8 | 62.7* | 53.5* | tim10 confirm=-31.5
CCOC(=O)c1ccc(NC(=O)c2nc[nH]c2C(=O)N[C@@H](C)C(=O)OC(C)(C)C)cc1 | -2.0 | · | 21.8 | 30.8 | 13.7 | -0.3 | ·
COc1ccc(C)cc1NC(=O)COC(=O)c1ccc([N+](=O)[O-])o1 | 2.1 | -1.3 | 77.8* | 44.9 | -4.5 | 88.4* | 73.7* | tim10 confirm=-35.7
O=C1OC(c2ccccc2)/C(=C(/O)c2ccc(Cl)cc2)C1=O (centres undefined) | -15.5 | 11.8 | 9.7 | 0.9 | -19.3 | 5.0 | ·
COc1c(OC(C)=O)ccc(/C=C/c2ccc3cccc(OC)c3n2)c1[N+](=O)[O-] | 5.5 | 24.5 | 41.2* | 42.8 | 16.9 | 13.1 | 27.7
CCCCCC1CC(CC(=O)Nc2nncs2)C(=O)O1 (centres undefined) | 3.3 | 17.7 | 40.0 | 44.1 | 10.4 | 45.1* | 36.8* | tim10 confirm=31.2*
Cc1ccc(S(=O)(=O)c2nc(-c3ccco3)oc2SCC(=O)NCC2CCCO2)cc1 (centres undefined) | 0.1 | 35.0 | 2.2 | 12.4 | 2.6 | -2.4 | ·
O=C(NCC1CCCCC1)c1cccc([N+](=O)[O-])c1 | 1.5 | 1.5 | 3.3 | 21.1 | 28.3 | -7.8 | ·
Clc1ccc(-c2csc(N3CCC(c4ccccc4)C3)n2)cc1 (centres undefined) | 0.9 | 4.3 | 26.2 | 21.6 | 7.9 | 11.6 | ·
O=C(OCC(=O)c1ccc[nH]1)c1cncc(Br)c1 | -1.3 | · | -9.0 | -3.9 | 7.5 | -9.6 | ·
CCc1ccc(C(=O)CN(C#N)c2nc(C)cc(C)n2)cc1 | -0.8 | -3.7 | 41.9* | 35.0 | 8.8 | 48.3* | 15.1 | tim10 confirm=-35.5
O=C(NC1CCCC1)c1cccnc1N1CCCCCC1 | -2.0 | 11.4 | 3.4 | 12.6 | 2.9 | 3.3 | ·
COc1c(OC(C)=O)ccc(/C=C/c2ccc3ccccc3n2)c1[N+](=O)[O-] | 1.9 | 36.3 | 47.5* | 47.7 | 15.9 | 39.5 | 32.0*
COc1cc(C)c(CN2CCN(c3ncccn3)CC2)cc1C | 4.2 | · | 0.1 | 9.3 | 23.7 | 4.2 | ·
COC(=O)c1cc(C(=O)Nc2ccc(S(=O)(=O)NC(C)(C)C)cc2)cc([N+](=O)[O-])c1 | -1.5 | 10.0 | 1.7 | -2.3 | 0.6 | -14.5 | ·
SMILES | V-ATPase pHluor | NALP1 inh | tim10-1 inh | tim23-1 inh | NALP3 yeast inh | TIM10 inh | tim10-1 confirm | others
COc1ccc(OC)c(/C=C/C(=O)N2C(=O)c3cccc(N)c3C2=O)c1 | -4.0 | 10.2 | 42.3* | 45.5 | 7.3 | 39.2 | 31.5*
COc1cc(/C=C/C(=O)N2C(=O)c3cccc(N)c3C2=O)cc(OC)c1OC | -37.0 | -2.6 | 43.2* | 22.1 | -4.0 | 37.3 | 28.9
CC(C)c1ccc(-c2cc(C(=O)N3N=C(C(F)F)CC3(O)C(F)F)c3ccccc3n2)cc1 (centres undefined) | -1.9 | 12.8 | 41.3* | 37.1 | 14.3 | 24.7 | 27.4
CCc1cccc(C)c1NS(=O)(=O)c1cccs1 | 0.6 | 6.3 | · | · | · | · | ·
O=C(CSCc1cccc(Br)c1)N/N=C/c1ccc2c(c1)OCO2 | -1.1 | 12.8 | 43.2* | 36.8 | 22.6 | 14.4 | 36.5*
O=C(c1ccc([N+](=O)[O-])s1)N1CCN(c2ccccc2)CC1 | -3.9 | 24.6 | 52.6* | 31.4 | 11.7 | 60.1* | 47.2* | tim10 confirm=49.6*
N/C(=N\OC(=O)c1ccc(Cl)c(Cl)c1)c1cccnc1 | 1.7 | 8.6 | 60.2* | 5.0 | -13.8 | 71.8* | 47.2* | tim10 confirm=75.5*
Cc1ccccc1-c1nc(CS(=O)(=O)CC(=O)NC2CCCCC2C)c(C)o1 (centres undefined) | 0.7 | 4.4 | 40.9* | 15.0 | 19.7 | 13.9 | -2.0
Oc1ccc(Cl)cc1C=Nc1ccc(Br)cc1 | 0.5 | 10.0 | 21.5 | 23.4 | 17.9 | 11.6 | ·
COc1ccc(C(=O)O/N=C(\N)Cc2ccc([N+](=O)[O-])cc2)c(OC)c1 | -0.9 | 12.8 | 75.3* | 40.3 | -1.9 | 51.3* | 84.0* | tim10 confirm=57.5*
O=C(c1ccc2c(Cl)c3c(nc2c1)CCCC3)N1CCN(c2ccc(F)cc2)CC1 | 4.8 | 51.6 | 32.7 | 33.6 | 25.7 | 34.9 | ·
CCOc1ccc(-c2nnc3ccc(SC(C)C)nn23)cc1 | -1.6 | 0.0 | 47.8* | 40.8 | 33.8 | 41.5* | 44.6* | tim10 confirm=51.2*
N/C(Cc1ccc(Cl)cc1Cl)=N\OC(=O)c1cccs1 | -1.0 | 68.5 | 73.1* | 34.4 | 16.7 | 85.7* | 37.3* | tim10 confirm=85.9*
N#CNC(N)=Nc1cccc(Cl)c1 | -3.5 | 8.5 | 14.4 | 14.7 | 28.8 | -4.9 | ·
CC(c1ccccc1)n1c(-c2ccc(C(C)(C)C)cc2)n[nH]c1=S (centres undefined) | -1.1 | -1.2 | 25.3 | 47.9 | 23.2 | 27.0 | ·
C=CCn1c(Cc2cccs2)nnc1SCC(=O)c1cccc(Br)c1 | -3.4 | -0.2 | 41.1* | 31.2 | 3.5 | 13.7 | 23.9
COc1ccc(/C=N/NC(=O)c2nc(-c3ccccc3)n(-c3ccccc3)n2)c(O)c1 | 0.6 | -0.3 | 8.5 | -5.7 | 9.9 | -5.3 | ·
Cc1ccc(S(=O)(=O)N2CCCCC2C(=O)NCc2ccco2)cc1 (centres undefined) | -2.9 | -7.4 | 26.8 | 11.3 | -1.3 | -9.2 | ·
